Among the data in PubChem BioAssay (EPA / NIEHS) are outcome and AC50 values, retold here.

Holding throughout (conditions): mRNA level, 48 h; actives raise or lower the signal
Read-out in experiment [1]: Early growth response protein 1 (EGR1) transcription factor, EGR1 (gene 1958)
Description: LTEA_HepaRG_EGR1: Life Technologies and Expression Analysis (LTEA) Assay for Early growth response protein 1 (EGR1) transcription factor using HepaRG (AID 2283490). In outline:
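Differentiated HepaRG cells in serum-free induction medium exposed 48 hours, duplicate, to 8 half-log concentrations up to 100 uM in 0.5% DMSO. EGR1 mRNA measured by TaqMan qRT-PCR, normalized to ACTB, GAPDH, POLR2A; bidirectional fit versus DMSO.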

Read-out in experiment [2]: Ezrin (EZR), EZR (gene 7430)
Nature of the experiment: LTEA_HepaRG_EZR: Life Technologies and Expression Analysis (LTEA) Assay for Ezrin (EZR) using HepaRG (AID 2283491). In outline: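 EZR transcript levels came from Fluidigm qRT-PCR and were normalized to three housekeeping genes after 48 h chemical exposure of HepaRG cells. Dosing used an 8-point half-log series with a 100 uM top concentration in 0.5% DMSO, tested in duplicate; both directions were fitted versus vehicle.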

Read-out in experiment [3]: Cytochrome P450 3A7 (Homo sapiens) (UniProt P24462)
Description: LTEA_HepaRG_CYP3A7: Life Technologies and Expression Analysis (LTEA) Assay for CYP3A7 using HepaRG (AID 2283492). The gist of the method:
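CYP3A7 transcript levels were read by TaqMan qRT-PCR on Fluidigm arrays after 48 h chemical exposure of human HepaRG cells, with housekeeping-gene normalisation. Eight half-log concentrations up to 100 uM in 0.5% DMSO were tested in duplicate.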

Read-out in another experiment: CYP3A5 (gene 1577)
Description: LTEA_HepaRG_CYP3A5: Life Technologies and Expression Analysis (LTEA) Assay for CYP3A5 using HepaRG (AID 2283493). In outline:
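mRNA induction or loss of CYP3A5 assessed in HepaRG after 48 h dosing, 100 uM top concentration, duplicate wells; TaqMan qRT-PCR with ACTB, GAPDH, POLR2A normalization; 0.5% DMSO as negative control.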

Read-out in experiment [4]: Cytochrome P450 4A22 (Homo sapiens) (UniProt Q5TCH4)
Nature of the experiment: LTEA_HepaRG_CYP4A22: Life Technologies and Expression Analysis (LTEA) Assay for Cytochrome P450 4A22 (CYP4A22) using HepaRG (AID 2283495). In outline:
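HepaRG, 48 h post-plating -> serum-free induction medium; dosed 48 h, duplicate, 8 conc. (100 uM top, half-log), 0.5% DMSO. Readout: CYP4A22 mRNA by qRT-PCR, ACTB/GAPDH/POLR2A normalization; gain/loss fit relative to DMSO.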

Read-out in experiment [5]: Cytochrome P450 7A1 (Homo sapiens) (UniProt P22680)
Description: LTEA_HepaRG_CYP7A1: Life Technologies and Expression Analysis (LTEA) Assay for Cytochrome P450 7A1 (CYP7A1) using HepaRG (AID 2283496). In outline: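 Gene expression endpoint in human HepaRG liver cells treated for 48 h with test chemicals (up to 100 uM, 0.5% DMSO). Values come from bidirectional concentration-response fitting versus DMSO.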

Read-out in experiment [6]: Glutathione S-Transferase (GSTA2), GSTA2 (gene 2939)
Description: LTEA_HepaRG_GSTA2: Life Technologies and Expression Analysis (LTEA) Assay for Glutathione S-Transferase (GSTA2) using HepaRG (AID 2283497). The gist of the method: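 Differentiated human HepaRG cells were exposed in duplicate for 48 h in serum-free induction medium, 8 points from 100 uM top in half-log steps, 0.5% DMSO. GSTA2 mRNA was measured by TaqMan qRT-PCR, normalized to ACTB, GAPDH and POLR2A; bidirectional fit versus DMSO.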

Read-out in experiment [7]: Glutamate-cysteine ligase catalytic (GCLC), GCLC (gene 2729)
Description: LTEA_HepaRG_GCLC: Life Technologies and Expression Analysis (LTEA) Assay for Glutamate-cysteine ligase catalytic (GCLC) using HepaRG (AID 2283498). In outline:
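Differentiated HepaRG cells exposed 48 h in serum-free induction medium, eight-point half-log series topping at 100 uM in 0.5% DMSO, duplicates. GCLC mRNA by qRT-PCR normalized to ACTB, GAPDH and POLR2A, fitted bidirectionally versus DMSO.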

Read-out in experiment [8]: growth arrest and DNA damage 45 (GADD45G), GADD45G (gene 10912)
Description: LTEA_HepaRG_GADD45G: Life Technologies and Expression Analysis (LTEA) Assay for growth arrest and DNA damage 45 (GADD45G) using HepaRG (AID 2283499). The gist of the method:
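HepaRG, 48 h exposure, top 100 uM, half-log 8-point series, 0.5% DMSO vehicle, duplicates. Readout: GADD45G transcript by qRT-PCR (Fluidigm array), housekeeping-normalised (ACTB/GAPDH/POLR2A). Bidirectional curve fit vs DMSO baseline.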

Read-out in experiment [9]: Glutathione S-transferase M3 (GSTM3), GSTM3 (gene 2947)
Description: LTEA_HepaRG_GSTM3: Life Technologies and Expression Analysis (LTEA) Assay for Glutathione S-transferase M3 (GSTM3) using HepaRG (AID 2283501). In outline: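 qRT-PCR read-out of GSTM3 transcript, normalized to three housekeeping genes, from human HepaRG cells after 48 h chemical exposure. Eight-point half-log series, top 100 uM, 0.5% DMSO vehicle; gain or loss fitted relative to DMSO baseline.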

Read-out in experiment [10]: Heat shock 70 kDa protein 1 (HSPA1A), gene 3303
Nature of the experiment: LTEA_HepaRG_HSPA1A: Life Technologies and Expression Analysis (LTEA) Assay for Heat shock 70 kDa protein 1 (HSPA1A) using HepaRG (AID 2283502). The gist of the method: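 HSPA1A induction in human HepaRG liver cells is measured after 48 h of chemical treatment (100 uM maximum, 0.5% DMSO vehicle). Expression comes from qRT-PCR normalized to endogenous controls.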

Read-out in experiment [11]: Hypoxia-inducible factor 1-alpha (Homo sapiens) (UniProt Q16665)
Description: LTEA_HepaRG_HIF1A: Life Technologies and Expression Analysis (LTEA) Assay for Hypoxia-inducible factor 1 (HIF1A) Trancription factor using HepaRG (AID 2283503). The gist of the method:
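HepaRG, 48 h exposure, 8-pt half-log series from 100 uM, 0.5% DMSO vehicle, duplicates. Readout: HIF1A transcript by qRT-PCR (Fluidigm array), housekeeping-normalised. Bidirectional curve fit vs DMSO baseline.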

Read-out in the next experiment: HGF (gene 3082)
Description: LTEA_HepaRG_HGF: Life Technologies and Expression Analysis (LTEA) Assay for Hepatocyte Growth Facto (HGF) using HepaRG (AID 2283505). The gist of the method:
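HepaRG, 48 h dosing, 8-pt half-log series from 100 uM in 0.5% DMSO, duplicates. Readout: TaqMan qRT-PCR of HGF mRNA, housekeeping-normalized; bidirectional curve fit vs DMSO baseline.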

Read-out in experiment [12]: Insulin Like Growth Factor 1 (IGF1), IGF1 (gene 3479)
Description: LTEA_HepaRG_IGF1: Life Technologies and Expression Analysis (LTEA) Assay for Insulin Like Growth Factor 1 (IGF1) using HepaRG (AID 2283506). The gist of the method:
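Using human HepaRG liver cells, IGF1 transcript induction or suppression is measured 48 h after dosing across eight concentrations capped at 100 uM. Values derive from bidirectional concentration-response fitting with DMSO as baseline.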

Read-out in experiment [13]: Intercellular Adhesion Molecule 1 (ICAM1), ICAM1 (gene 3383)
Description: LTEA_HepaRG_ICAM1: Life Technologies and Expression Analysis (LTEA) Assay for Intercellular Adhesion Molecule 1 (ICAM1) using HepaRG (AID 2283507). In outline: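 HepaRG, 48 h exposure, 8-pt half-log series from 100 uM, 0.5% DMSO vehicle, duplicates. Readout: TaqMan qRT-PCR mRNA, housekeeping-normalized (ACTB/GAPDH/POLR2A). Bidirectional curve fit vs DMSO baseline.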

Read-out in experiment [14]: Insulin-like growth factor-binding protein 1 (IGFBP1), IGFBP1 (gene 3484)
Description: LTEA_HepaRG_IGFBP1: Life Technologies and Expression Analysis (LTEA) Assay for Insulin-like growth factor-binding protein 1 (IGFBP1) using HepaRG (AID 2283508). The gist of the method: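 qRT-PCR mRNA read-out (TaqMan, Fluidigm array), normalised to three housekeeping genes; HepaRG cells, 48 h exposure, 8-pt half-log series from 100 uM, 0.5% DMSO vehicle; bidirectional curve fit vs DMSO baseline.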

Read-out in experiment [15]: Interleukin 6 (IL6), IL6 (gene 3569)
Nature of the experiment: LTEA_HepaRG_IL6: Life Technologies and Expression Analysis (LTEA) Assay for Interleukin 6 (IL6) using HepaRG (AID 2283509). The gist of the method:
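HepaRG cells exposed in duplicate for 48 h to eight half-log concentrations, top 100 uM, in 0.5% DMSO serum-free induction medium. mRNA measured by qRT-PCR, normalized to ACTB, GAPDH and POLR2A. Bidirectional fit versus DMSO.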

Read-out in experiment [16]: 3-Hydroxy-3-Methylglutaryl-CoA Synthase 2 (HMGCS2), HMGCS2 (gene 3158)
Nature of the experiment: LTEA_HepaRG_HMGCS2: Life Technologies and Expression Analysis (LTEA) Assay for 3-Hydroxy-3-Methylglutaryl-CoA Synthase 2 (HMGCS2) using HepaRG (AID 2283504). In outline: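 qRT-PCR read-out of HMGCS2 transcript, normalised to three housekeeping genes, in HepaRG cells after 48 h chemical exposure. Eight-point curves from 100 uM, half-log dilutions, 0.5% DMSO vehicle; gain or loss fitted relative to DMSO baseline.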

Structures are written as SMILES. Active and inactive are the calls of the source. How the source made its calls: active means hit-call score of the fitted dose curve at least 0.9, where 1 is the maximum; inactive means score below 0.9.

Usually AC50 stands for the concentration giving half of the maximal activity seen.

Sequence of Cytochrome P450 3A7 (Homo sapiens) (P24462 whole entry, looked up): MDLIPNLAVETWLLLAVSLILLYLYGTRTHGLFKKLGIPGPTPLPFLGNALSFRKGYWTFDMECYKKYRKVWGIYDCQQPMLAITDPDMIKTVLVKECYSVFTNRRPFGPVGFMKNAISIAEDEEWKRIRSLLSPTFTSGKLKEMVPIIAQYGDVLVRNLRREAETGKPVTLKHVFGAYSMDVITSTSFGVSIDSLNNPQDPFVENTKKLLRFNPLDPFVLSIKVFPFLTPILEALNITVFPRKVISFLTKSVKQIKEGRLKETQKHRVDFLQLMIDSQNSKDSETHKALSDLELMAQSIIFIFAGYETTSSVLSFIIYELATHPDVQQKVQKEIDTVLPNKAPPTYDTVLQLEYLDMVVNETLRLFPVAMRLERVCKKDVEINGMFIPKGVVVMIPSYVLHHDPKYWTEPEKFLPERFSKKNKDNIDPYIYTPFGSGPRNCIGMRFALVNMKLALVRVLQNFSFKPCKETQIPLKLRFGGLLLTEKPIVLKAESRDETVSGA
Sequence of Hypoxia-inducible factor 1-alpha (Homo sapiens) (Q16665 whole entry, looked up): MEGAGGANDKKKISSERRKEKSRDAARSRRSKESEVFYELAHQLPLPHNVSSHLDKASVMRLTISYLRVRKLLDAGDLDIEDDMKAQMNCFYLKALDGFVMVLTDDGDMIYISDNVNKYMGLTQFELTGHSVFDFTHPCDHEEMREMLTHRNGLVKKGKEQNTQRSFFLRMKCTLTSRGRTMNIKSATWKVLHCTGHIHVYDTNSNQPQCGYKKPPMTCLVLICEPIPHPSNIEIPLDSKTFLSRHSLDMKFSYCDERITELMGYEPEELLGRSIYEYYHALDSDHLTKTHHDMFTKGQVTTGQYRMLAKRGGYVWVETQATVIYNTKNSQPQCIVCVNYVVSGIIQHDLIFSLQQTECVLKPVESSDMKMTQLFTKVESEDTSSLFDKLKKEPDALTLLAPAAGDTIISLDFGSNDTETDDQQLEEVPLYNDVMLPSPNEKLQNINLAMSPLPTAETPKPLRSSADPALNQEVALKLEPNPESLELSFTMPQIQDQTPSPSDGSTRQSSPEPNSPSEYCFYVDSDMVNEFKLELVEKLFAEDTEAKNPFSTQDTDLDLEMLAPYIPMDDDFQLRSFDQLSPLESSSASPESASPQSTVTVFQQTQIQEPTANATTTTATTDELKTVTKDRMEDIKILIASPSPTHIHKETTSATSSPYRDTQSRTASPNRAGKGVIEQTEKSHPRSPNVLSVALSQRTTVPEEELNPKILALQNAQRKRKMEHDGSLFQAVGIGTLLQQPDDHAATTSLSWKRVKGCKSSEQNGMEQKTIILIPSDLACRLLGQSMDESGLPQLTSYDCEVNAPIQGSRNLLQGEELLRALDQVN

For the compound `CCCCCCC(C=O)=Cc1ccccc1`, the call (in [1]; in experiment [2]; in [3]; with CYP3A5 (gene 1577); in [4]; in experiment [5]) was inactive. Moreover, the call in [6], in experiment [7], in experiment [8], in experiment [9], in experiment [10] and in experiment [11] was inactive. Moreover, the outcome (in the experiment with HGF (gene 3082); in experiment [12]; in experiment [13]; in experiment [14]; in [15]) was inactive.
`O=C1O[C@H]([C@H](O)CO)C(O)=C1O`: the compound was called inactive (in [1]; in experiment [2]; in experiment [3]; with CYP3A5 (gene 1577); in [4]; in experiment [5]). Moreover, the call in [6], in experiment [7], in experiment [8], in [9], in [10] and in experiment [11] was inactive. Also, the outcome (in experiment [16]; in the experiment with HGF (gene 3082); in experiment [13]; in experiment [14]; in experiment [15]) was inactive.
With `COc1ccc(OC(F)(F)F)cc1CN[C@H]1CCCN[C@H]1c1ccccc1`, the AC50 in experiment [1] was 86.6 µM (active); with CYP3A5 (gene 1577) it was 78.5 µM (active); in experiment [4], 15.8 µM (active); in experiment [6], 5.08 µM (active); in experiment [7], 90.1 µM (active); in experiment [10], 73.3 µM (active). In addition, the AC50 in experiment [13] was 75.7 µM (active); in experiment [14], 71.7 µM (active); in experiment [15] it was 82.9 µM (active). Besides, the compound was called inactive in experiment [2], in experiment [3], in [5], in experiment [8], in experiment [9] and in experiment [11]. The outcome (in the experiment with HGF (gene 3082); in experiment [12]) was inactive.
In the case of `CC(=O)O`, the compound was called inactive (in [1]; in experiment [2]; in experiment [3]; in the experiment with CYP3A5 (gene 1577); in [4]; in [5]). Besides, the result in experiment [6], in experiment [7], in [8], in experiment [10], in [11] and in [16] was inactive. In addition, the compound was called inactive (with HGF (gene 3082); in [12]; in [13]; in experiment [14]; in [15]).
